The structures appear in SMILES notation. The campaign covered roughly 360,000 compounds. About 460 (0.13%) were called active. The sample holds actives, similar compounds and a random draw of the others, so the mix is not that of the screen. Values without a mark were called inactive.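 How the source made its calls: active means inhibition above the mean inhibition of all tested compounds plus 3 SD (cut at about 73% in these data); inactive means the rest.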

This experiment deals with Nuclear receptor subfamily 5 group A member 2 (Homo sapiens) (UniProt O00482). In words: LRH-1 (NR5A2) inverse agonists, primary screen, cell-based, luminescence, HEK293T, StAR-luciferase reporter (AID 602396).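 Further: 0% = DMSO wells and 100% = reporter-only cells lacking LRH-1.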 Conditions: LRH-1 transfected, 24 h, at 3.6 µM, active compounds read high.
Sequence of Nuclear receptor subfamily 5 group A member 2 (Homo sapiens) (O00482 whole entry, looked up): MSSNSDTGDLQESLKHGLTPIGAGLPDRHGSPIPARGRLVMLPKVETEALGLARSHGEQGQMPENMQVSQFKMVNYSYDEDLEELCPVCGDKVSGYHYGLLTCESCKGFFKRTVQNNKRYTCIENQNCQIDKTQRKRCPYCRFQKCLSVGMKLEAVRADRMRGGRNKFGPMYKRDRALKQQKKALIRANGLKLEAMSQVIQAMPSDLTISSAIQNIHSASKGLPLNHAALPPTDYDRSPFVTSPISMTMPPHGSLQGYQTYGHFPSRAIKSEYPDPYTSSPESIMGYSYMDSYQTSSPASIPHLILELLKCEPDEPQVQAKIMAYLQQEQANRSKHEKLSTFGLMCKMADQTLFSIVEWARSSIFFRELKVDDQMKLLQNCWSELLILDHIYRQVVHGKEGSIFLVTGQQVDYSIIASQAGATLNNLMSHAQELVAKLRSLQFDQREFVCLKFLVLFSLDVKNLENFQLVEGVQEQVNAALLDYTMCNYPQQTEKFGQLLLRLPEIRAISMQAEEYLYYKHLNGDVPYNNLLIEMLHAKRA
Broadly, the inhibition is the relative decrease from the control value, in per cent. With `CCc1c(O)cc2n(c1=O)-c1ccccc1C2(C)C`, the inhibition was 6.01%.

In the case of `CSc1nnc(C2CCCN(CC(=O)Nc3ccccc3N3CCOCC3)C2)n1C(C)C` (stereo unspecified), the inhibition is -21.8%.

Regarding `C/C=C/C(=O)Nc1ccc(N2CCN(c3ccc(C(F)(F)F)cn3)CC2)nc1`, the inhibition is -9.09%.

On to `Cc1c(Cl)cnc(NC(=O)COC(=O)C2CCCC2)c1Cl`, for which the inhibition is 1.2%.

In the case of `COc1ccc(SC[C@H](Cc2ccccc2)N2CCN(CCc3ccccc3)CCC2=O)cc1`, the inhibition is -6.85%.

Regarding `COCCNC(=O)C1CCN(S(=O)(=O)c2ccc3c(c2)OCCO3)CC1`, the inhibition is 8.61%.

As for `C=CCn1c(C)cc(C2=NNC(=NCC)SC2)c1C`, the inhibition was 84.2% (active).

As for `c1cc(-c2ccc3[nH]ccc3c2)n2ccnc2c1`, the inhibition was -8.26%.

Take `N=c1ccn(CC(=O)NC(N)=O)c2ccccc12`: the inhibition was 19.2%.

For the compound `Cc1ccc(-c2noc(C3CCCN(C(=O)c4cccc(Cl)c4)C3)n2)o1` (stereo unspecified), the inhibition is -49.4%.

With `COC1(C2=NCCN2)COc2ccccc2O1` (stereo unspecified), the inhibition is 15.1%.

With `CN(CCc1ccccn1)C(=O)c1ccc(OC2CCN(Cc3ccccn3)CC2)cc1`, the inhibition was -11.4%.

On to `COc1ccccc1N1CCN(CC(=O)NCCc2ccc(S(N)(=O)=O)cc2)CC1`, for which the inhibition was 16.7%.

With `O=C(Nc1ccc([N+](=O)[O-])cc1)C1(c2ccccc2)CCOCC1`, the inhibition was -9.79%.

With `COC(=O)c1cn(C)c2ccc(S(=O)(=O)N3CC(C)CC(C)C3)cc2c1=O` (stereo unspecified), the inhibition was -9.25%.

Take `CCCOc1ccc(CN(CCO)CCO)cc1C(=O)OC`: the inhibition is 23.4%.

On to `CC(Sc1nnc(-c2cccs2)n1C1CC1)C(=O)NCC1CCCO1` (stereo unspecified), for which the inhibition is -12.2%.

Turning to `Cc1ccsc1C(=O)OCC(=O)c1cc(C)n(CC2CCCO2)c1C` (stereo unspecified), the inhibition is 80.7% (active).

For `COc1ccc(OC)c(CCNC(=O)c2nn(C)c3c2CS(=O)(=O)c2ccccc2-3)c1`, the inhibition is 7.08%.

On to `CCN(CC)S(=O)(=O)c1cccc(C(=O)NCC(=O)OCC(=O)NCc2ccccc2)c1`, for which the inhibition is 1.85%.

Regarding `COCc1cc(C)n(CC(=O)NCC2CCCO2)c(=O)c1C#N` (stereo unspecified), the inhibition is -7.89%.

As for `[2H]C(CCOS(N)(=O)=O)c1ccccc1` (stereo unspecified), the inhibition is 3.1%.

Regarding `Cc1cc(NC(=O)CS(=O)(=O)c2cn(C)c3ccccc23)no1`, the inhibition was -3.59%.

For `O=C(O)C1=C(C(=O)O)C2CCC1C2`, the inhibition is -20.2%.

Take `CCOC(=O)CN(C(=O)COc1nc(-c2ccccc2)cc(C)c1C#N)c1ccc(F)cc1`: the inhibition is 21.9%.

With `COc1ccc(S(=O)(=O)N2CCOC23CCN(S(=O)(=O)c2ccc([N+](=O)[O-])cc2)CC3)cc1`, the inhibition is 4.75%.

Consider `Cc1noc(C)c1NC(=O)Nc1cccc2c1O[C@H](CN(C)S(=O)(=O)c1c(C)noc1C)[C@@H](C)CN([C@H](C)CO)C2=O`, for which the inhibition is -28.3%.

Take `NC(=NC(=O)c1ccccc1)C1=C(O)CCC1=O`: the inhibition was -13.8%.

For `CCCCCCCCn1c2c(c(=N)c3c1CCC3)CCCC2`, the inhibition was 89.8% (active).

Turning to `CC(C)(C)Nc1nc(-c2ccccn2)nc2ccccc12`, the inhibition was 85% (active).

As for `C=CCn1c(CNS(=O)(=O)c2ccc(Br)cc2)nnc1SC`, the inhibition was -25.5%.

As to `Cc1cc(C)cc(NS(=O)(=O)c2ccc(Oc3ncc(C(F)(F)F)cc3Cl)cc2)c1`, the inhibition is 3.47%.

With `CN(C)CCCn1c(N)c(C#N)c2nc(C#N)c(C#N)nc21`, the inhibition was -20%.

`CCC1=NN(C(=O)Cc2ccc([N+](=O)[O-])cc2)C(O)(c2ccc(Br)cc2)C1` (stereo unspecified): the inhibition is -7.24%.

`CC(=O)c1cnc(SCC(=O)O)nc1C`: the inhibition was -8.72%.

Turning to `O=C(CSc1ccccn1)Nc1nc2c(ccc3ccccc32)s1`, the inhibition is -23.7%.

As for `COCCN(C(=O)C(C)N1C(=O)c2ccccc2C1=O)c1c(N)n(CC(C)C)c(=O)[nH]c1=O` (stereo unspecified), the inhibition was -4.66%.

`CCc1ccc(NC(=O)CCNS(=O)(=O)c2cccs2)cc1`: the inhibition is -12.4%.

Regarding `CC1CC(c2ccccc2)n2nc(NC(=O)c3cccs3)nc2N1` (stereo unspecified), the inhibition is 5.57%.

Consider `O=C(Nc1ccccc1N1CCOCC1)c1ccc(OCc2cscn2)cc1`, for which the inhibition was 3.78%.

On to `O=C(COC(=O)c1ncc(Cl)c(Cl)c1Cl)NCc1cccs1`, for which the inhibition is -2.02%.

As to `CCOc1ccc(NS(=O)(=O)c2cc(C)c(C)cc2C)cc1`, the inhibition was 0.32%.

`CC1CC(C)(C)CC2(C1)NC(=O)N(CC(=O)Nc1nccs1)C2=O` (stereo unspecified): the inhibition was -13.1%.

Take `COC(=O)C1=NN(c2ccccc2)C2C(=O)N(c3ccccc3OC)C(=O)C12` (stereo unspecified): the inhibition is 10%.

On to `COc1ccccc1-n1nnnc1S(=O)(=O)Cc1ccc(Cl)cc1`, for which the inhibition was 47.7%.

As for `CC(=O)Nc1ccc(NC(=O)CSc2nnnn2-c2ccccc2F)cc1`, the inhibition was 3.27%.

Take `CCCCCCNC(=O)O[C@]12C[C@@H](C(=O)OC)[C@@H](C(=O)OC)C[C@@]1(O)CN(S(=O)(=O)c1ccc(C)cc1)C2`: the inhibition is -18%.

As for `Cc1cc(=O)cc(C)[nH]1`, the inhibition is 3.47%.

With `C/C=C(/C)C(=O)O[C@@H]1c2cc3c(c4c2[C@@]2(CO4)C(=O)C(OC)=C(OC)C=C2C[C@@H](C)[C@H]1C)OCO3`, the inhibition was 8.2%.

For the compound `CCC1OC(C2CC2)CC2=C1C(=O)OC(C)(C)O2` (stereo unspecified), the inhibition is -31.2%.

In the case of `COc1ccc(OC)c(NC(=O)c2ccc3c(c2)C(=O)N(c2ccc(OC(C)=O)cc2)C3=O)c1`, the inhibition was 15.1%.

`COc1ccc(NC(=O)/C(Cl)=C(/Cl)S(=O)Cc2ccc(C)cc2)cn1` (stereo unspecified): the inhibition was 87.2% (active).

As to `O=C(O)COc1nsnc1N1CCOCC1`, the inhibition is -2.76%.

As for `CC(C)=NN1C(=O)c2ccccc2NC1(C)C`, the inhibition is -62.5%.

For `NS(=O)(=O)c1ccc(NC(=O)/C=C/c2ccccc2Cl)cc1`, the inhibition was -11.9%.

As to `COc1cc(S(=O)(=O)N2CCN(C(=O)C3CC3)CC2)ccc1NC(C)=O`, the inhibition was 9.23%.

The values are drawn from PubChem BioAssay AID602396 (The Scripps Research Institute Molecular Screening Center, 2012).
